From PubChem BioAssay (NCATS)
“And” between values parts separate entries of the source, which are not always exact repeats. Equal entries are not always repeated. Results filed as inconclusive are left out. The source made the active and inactive calls. Unless noted, calls come from the whole dose curve; as a rule, active = well fitted curve in the direction sought with a large enough effect; inconclusive = small, poorly fitted or top-dose-only effect, or another doubt; inactive = no such curve, though single readings can be large; an effect the other way counts as inactive or inconclusive.

Key:
[1] = Quantitative High-Throughput drug screen in 47 multiple myeloma cell lines against the NCATS MIPE library collection: KMS11_JCRBsus cell viability assay (AID 1919873); note: potency is the fitted concentration of half-maximal effect; nearly all actives have a fitted effect of over 50% in size
Outline: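 MIPE 4.0 approved/investigational drugs; 500 cells/well; 48 h 37 °C humidified 5% CO2; CTG luminescence readout; DMSO = 100%, media = 0% viability.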

[2] = qHTS drug screen for cell cycle checkpoint inhibitors in PARPi-resistant BRCA-mutant ovarian cancer cell lines. (AID 1963452; calls by dose curve); conditions: PEO1/OlaR viability, CellTiter-Glo luminescence, 96 h, stronger effect = lower value
Outline: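 PEO1, PEO4 and PEO1/OlaR ovarian cancer cells, 600 per well, exposed 96 h at 37C to a dilution series. Viability read by CellTiter-Glo luminescence, normalized to DMSO and empty wells; activity summarized as Z-AUC.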

[3] = qHTS profiling for inhibitors of Plasmodium falciparum proliferation (AID 504749); note: nearly all actives have a fitted effect of over 60% in size; note: potency is the fitted concentration of half-maximal effect;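 for activity, negative = inhibition: 0% = DMSO vehicle and full inhibition = artemisinin control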; conditions: P. falciparum in erythrocytes, SYBR Green DNA, 72 h
Outline: (§1)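 Parasite proliferation within erythrocytes, 72 h exposure. Endpoint: SYBR Green I fluorescence after overnight lysis at room temperature. Controls: 0.29 uM artemisinin, DMSO.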

3D7 = experiment: as above; conditions: P. falciparum in erythrocytes, SYBR Green DNA, 72 h; series mostly up to 28.7 µM
Outline: as §1

7G8 = experiment: as above; conditions: P. falciparum in erythrocytes, SYBR Green DNA, 72 h; series mostly up to 28.7 µM
Outline: as §1

AA1029 = experiment: as above; conditions: P. falciparum in erythrocytes, SYBR Green DNA, 72 h; series mostly up to 28.7 µM
Outline: as §1

AS120 = experiment: as above; conditions: P. falciparum in erythrocytes, SYBR Green DNA, 72 h; series mostly up to 28.7 µM
Outline: as §1

ATS189 = experiment: as above; conditions: P. falciparum in erythrocytes, SYBR Green DNA, 72 h; series mostly up to 28.7 µM
Outline: as §1

ATS95 = experiment: as above; conditions: P. falciparum in erythrocytes, SYBR Green DNA, 72 h; series mostly up to 28.7 µM
Outline: as §1

C2A = experiment: as above; conditions: P. falciparum in erythrocytes, SYBR Green DNA, 72 h; series mostly up to 28.7 µM
Outline: as §1

[4] = measured here: PEO1 parental Z-AUC
[5] = at 28.7 µM (top of the series), parasite line A
[6] = at 28.7 µM (top of the series), parasite line B

CC(C)CC(N(C)C)C1(c2ccc(Cl)cc2)CCC1 (stereo unspecified)
active: Potency [1] 18.7 µM
inactive: Z-AUC [2] 0.505 | activity, negative = inhibition [3, 5] 6.97% | activity, negative = inhibition [3, 6] 4.99% | Potency (3D7) | Potency (7G8) | Potency (AA1029) | Potency (AS120) | Potency (ATS189) | Potency (ATS95) | Potency (C2A)
0.684: Z-AUC [2, 4]
0.647: Z-AUC ([2]; measured here: PEO4 Z-AUC)

Fc1ccc(C(OCCN2CCN(CCCc3ccccc3)CC2)c2ccc(F)cc2)cc1
active: Potency [1] 11.8 µM | Potency ([3]; parasite line A) 8.91 µM | Potency ([3]; parasite line B) 11.2 µM | Potency (3D7) 8.91 µM | Potency (7G8) 3.55 µM | Potency (AA1029) 7.08 µM | Potency (AS120) 4.47 µM | Potency (ATS189) 8.91 µM | Potency (ATS95) 7.94 µM | Potency (C2A) 11.2 µM
-0.0118: Z-AUC ([2]; measured here: PEO4 Z-AUC)
inactive: Z-AUC [2] 0.198
-0.0312: Z-AUC [2, 4]

C[C@@H]1[C@@H](CC(C[C@H]2O[C@@H]3O[C@]4(C)CC[C@@H]5[C@H](C)CC[C@@H]([C@H]2C)[C@@]35OO4)C[S+](=O)([O-])c2ccc(COC(=O)N(C)C)cc2)O[C@@H]2O[C@]3(C)CC[C@H]4[C@H](C)CC[C@@H]1[C@@]24OO3 (stereo partly specified)
active: Potency [1] 0.148 µM

N#CC(C#N)=Cc1ccc(O)c(O)c1
active: Potency (7G8) 8.91 µM
inactive: activity, negative = inhibition [3, 5] -14.1% | activity, negative = inhibition [3, 6] -25.8% | Potency (3D7) | Potency (AA1029) | Potency (AS120) | Potency (ATS189) | Potency (ATS95) | Potency (C2A)

CCOC(=O)C1(c2ccccc2)CCN(CCC(C#N)(c2ccccc2)c2ccccc2)CC1
active: Potency ([3]; parasite line A) 2.51 µM | Potency ([3]; parasite line B) 3.16 µM | Potency (3D7) 2.51 µM | Potency (7G8) 2.24 µM | Potency (AA1029) 3.16 µM | Potency (AS120) 2.24 µM | Potency (ATS189) 3.55 µM | Potency (ATS95) 3.55 µM | Potency (C2A) 3.55 µM

CCC(COC(=O)c1cc(OC)c(OC)c(OC)c1)(c1ccccc1)N(C)C (stereo unspecified)
inactive: activity, negative = inhibition [3, 5] -11.1% | activity, negative = inhibition [3, 6] -13.8% | Potency (3D7) | Potency (7G8) | Potency (AA1029) | Potency (AS120) | Potency (ATS189) | Potency (ATS95) | Potency (C2A)

CC1OC(C)OC(C)O1 (stereo unspecified)
inactive: activity, negative = inhibition [3, 5] 8.9% and 17.9% | activity, negative = inhibition [3, 6] 12.4% and 13.9% | Potency (3D7) | Potency (7G8) | Potency (AA1029) | Potency (AS120) | Potency (ATS189) | Potency (ATS95) | Potency (C2A)

O=P1(NCCCl)OCCCN1CCCl (stereo unspecified)
inactive: Z-AUC [2] 0.293 | activity, negative = inhibition ([3]; at 12.8 µM (top of the series), parasite line A) -2.67% | activity, negative = inhibition ([3]; at 12.8 µM (top of the series), parasite line B) 0.405% | Potency (3D7) | Potency (7G8) | Potency (AA1029) | Potency (AS120) | Potency (ATS189) | Potency (ATS95) | Potency (C2A)
-0.297: Z-AUC [2, 4]
-0.293: Z-AUC ([2]; measured here: PEO4 Z-AUC)

O=C(NC(O)C(Cl)(Cl)Cl)NC(O)C(Cl)(Cl)Cl (stereo unspecified)
inactive: activity, negative = inhibition [3, 5] -1.71% | activity, negative = inhibition [3, 6] 6.79% | Potency (3D7) | Potency (7G8) | Potency (AA1029) | Potency (AS120) | Potency (ATS189) | Potency (ATS95) | Potency (C2A)

NP(N)(=O)NC(=O)c1ccc(F)cc1
inactive: activity, negative = inhibition [3, 5] -1.33% | activity, negative = inhibition [3, 6] 3.8% | Potency (3D7) | Potency (7G8) | Potency (AA1029) | Potency (AS120) | Potency (ATS189) | Potency (ATS95) | Potency (C2A)

CC(CCc1ccccc1)NC(C)C(O)c1ccc(O)cc1 (stereo unspecified)
inactive: activity, negative = inhibition [3, 5] 8.41% | activity, negative = inhibition [3, 6] 8.3% | Potency (3D7)

Oc1cc(Cl)ccc1Oc1ccc(Cl)cc1Cl
active: Potency ([3]; parasite line A) 11.2 µM | Potency ([3]; parasite line B) 5.01 µM | Potency (3D7) 11.2 µM | Potency (7G8) 1.12 µM | Potency (AA1029) 7.94 µM | Potency (AS120) 3.98 µM | Potency (ATS189) 7.08 µM | Potency (ATS95) 10 µM

COc1ccccc1N1CCNCC1
inactive: activity, negative = inhibition [3, 5] -0.986% | activity, negative = inhibition [3, 6] 0.847% | Potency (3D7) | Potency (7G8) | Potency (AA1029) | Potency (AS120) | Potency (ATS189) | Potency (ATS95) | Potency (C2A)

NN=C(N)N
inactive: Z-AUC [2] 0.673 | activity, negative = inhibition [3, 5] -1.43% | activity, negative = inhibition [3, 6] 11.2% | Potency (3D7) | Potency (7G8) | Potency (AA1029) | Potency (AS120) | Potency (ATS189) | Potency (ATS95) | Potency (C2A)
0.529: Z-AUC [2, 4]
0.584: Z-AUC ([2]; measured here: PEO4 Z-AUC)

C=C1CC[C@@]2(O)[C@H]3Cc4ccc(O)c5c4[C@@]2(CCN3CC2CC2)[C@H]1O5
inactive: activity, negative = inhibition [3, 5] 9.27% | activity, negative = inhibition [3, 6] 12.8% | Potency (3D7) | Potency (7G8) | Potency (AA1029) | Potency (AS120) | Potency (ATS189) | Potency (ATS95) | Potency (C2A)

CC(=O)Nc1cc([As](=O)(O)O)ccc1O
inactive: activity, negative = inhibition [3, 5] -21% | activity, negative = inhibition [3, 6] -0.406% | Potency (3D7) | Potency (7G8) | Potency (AA1029) | Potency (AS120) | Potency (ATS189) | Potency (ATS95) | Potency (C2A)

CC(C)=CC1C(C(=O)OCc2cccc(Oc3ccccc3)c2)C1(C)C (stereo unspecified)
inactive: activity, negative = inhibition [3, 5] -11.7% | activity, negative = inhibition [3, 6] -17.5% | Potency (3D7) | Potency (AA1029) | Potency (AS120) | Potency (ATS189) | Potency (ATS95) | Potency (C2A)
active: Potency (7G8) 12.6 µM

O=c1[nH]c2ccccc2n1CCCN1CCC(n2c(=O)[nH]c3cc(Cl)ccc32)CC1
0.827: Z-AUC ([2]; measured here: PEO4 Z-AUC)
active: Potency ([3]; parasite line A) 11.2 µM | Potency (7G8) 1.41 µM | Potency (AS120) 5.01 µM | Potency (C2A) 11.2 µM
inactive: Z-AUC [2] 1.58
0.892: Z-AUC [2, 4]

CCOP(=S)(OCC)Oc1cc(C)nc(C(C)C)n1
inactive: activity, negative = inhibition [3, 5] 5.69% | activity, negative = inhibition [3, 6] 9.55% | Potency (3D7) | Potency (7G8) | Potency (AA1029) | Potency (AS120) | Potency (ATS189) | Potency (ATS95) | Potency (C2A)

Cn1cc(C2=C(c3cn(C4CCN(Cc5ccccn5)CC4)c4ccccc34)C(=O)NC2=O)c2ccccc21
0.154: Z-AUC ([2]; measured here: PEO4 Z-AUC)
inactive: Z-AUC [2] -0.351
0.347: Z-AUC [2, 4]
